Screening data as filed in PubChem BioAssay.
The list is not random: actives were taken first. Their share in the collection is about 3.3%.
TPT1 inhibitor: Candida albicans TPT1 enzyme inhibitors, primary screen, biochemical, fluorescence polarization; inhibition, % at 5 µM; recombinant caTPT1, FP RNA substrate dephosphorylation; tRNA 2'-phosphotransferase TPT1 (Candida albicans SC5314); 0.81% of 300,000 active;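 active = inhibition above the mean of all tested compounds plus 3 SD, set per screening campaign, cut at about 24% in these data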;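 also: plate controls were DMSO alone for no effect and ferristatin control at 100 nM for full effect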
Rpn11 inh: Rpn11 (PSMD14) deubiquitinase inhibitors, primary screen, biochemical, fluorescence polarization, uHTS. human 26S proteasome, Ub4-pepOG fluorescence polarization; 20S core pre-blocked with epoxomicin. 26S proteasome non-ATPase regulatory subunit 14 (Homo sapiens), O00487. 0.59% of 360,000 active. inhibition, % at 20 µM;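 active = inhibition at 20 µM, scaled to each plate's controls, above about 33%, limit read from the data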
Target sequence (O00487 whole entry, looked up): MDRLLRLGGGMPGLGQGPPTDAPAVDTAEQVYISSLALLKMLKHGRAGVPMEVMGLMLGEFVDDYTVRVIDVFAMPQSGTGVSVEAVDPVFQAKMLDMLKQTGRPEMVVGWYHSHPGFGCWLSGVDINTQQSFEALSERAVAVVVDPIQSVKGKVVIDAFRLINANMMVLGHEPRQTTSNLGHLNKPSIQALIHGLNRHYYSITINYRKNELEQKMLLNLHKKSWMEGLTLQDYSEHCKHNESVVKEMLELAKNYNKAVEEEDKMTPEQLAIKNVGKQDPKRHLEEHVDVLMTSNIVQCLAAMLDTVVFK
CTSL1 counter: Fasciola hepatica cathepsin L1 inhibitors, primary screen, counter-screen for PFM18AAP inhibitor project, biochemical, QFRET, fluorogenic peptide substrate | recombinant F. hepatica cathepsin L1, Z-Leu-Arg-MCA fluorescence | inhibition, % at 5.96 µM | 0.49% of 300,000 active | AID 1906, 2009;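 active = inhibition above the mean of all tested compounds plus 3 SD, set per screening campaign, cut at about 17% in these data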;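 also: 0% = plate median of test compound wells and 100% = 1 µM Z-Phe-Ala-diazomethylketone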
CendR NRP1 mod: modulators of CendR peptide binding to NRP-1, primary screen, biochemical, fluorescence polarization, uHTS. FAM-RPARPAR peptide binding to NRP-1. inhibition, % at 25 µM. 0.85% of 360,000 active;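 active = inhibition or corrected inhibition above about 18%, plus a signal ratio from 0.5 to 1.5, limit read from the data, passing the limit was not always enough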
HNF4A DNA FP: change in binding of human HNF4A to DNA, primary screen, biochemical, fluorescence polarization, FITC-DNA; 1 h; activity change, % at 10 µM; 0.3% of 360,000 active; AID 1224865, 2016; in the data active = activity change above about 30%, passing the limit was not always enough
PHOSPHO1 block: PubChem AID 1565; Phosphoethanolamine/phosphocholine phosphatase (Homo sapiens), Q8TCT1; recombinant PHOSPHO1, absorbance phosphatase assay; inhibition, % at 13.3 µM; 1.1% of 290,000 active; in the data active = inhibition above about 60%
Target sequence (Q8TCT1 whole entry, looked up): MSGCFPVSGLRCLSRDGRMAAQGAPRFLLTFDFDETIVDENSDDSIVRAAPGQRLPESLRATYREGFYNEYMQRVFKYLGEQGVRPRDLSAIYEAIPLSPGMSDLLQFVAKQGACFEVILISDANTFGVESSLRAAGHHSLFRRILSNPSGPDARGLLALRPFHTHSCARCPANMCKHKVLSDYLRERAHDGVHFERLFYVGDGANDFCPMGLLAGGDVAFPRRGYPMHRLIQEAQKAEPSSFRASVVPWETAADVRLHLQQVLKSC
* = called active by the depositor; nt = no result given.

SMILES	TPT1 inhibitor	Rpn11 inh	CTSL1 counter	CendR NRP1 mod	HNF4A DNA FP	PHOSPHO1 block
CCOC(=O)C(Sc1nn(C)c(=S)s1)C(C)=O (centres undefined)	0	2	1	-4	-4	97*
COc1ccc(-c2ccc3[nH]c4c(c3c2)CCN2C(=O)[C@@H]([C@H](C)O)[C@@H](N(C)C(=O)Nc3cc(Cl)cc(Cl)c3)C[C@@H]42)cc1	nt	7	nt	1	-6	nt
COc1ccc(OCc2nnc(SCC(=O)O)n2N)cc1	-2	-12	-10	7	4	60*
Cc1nn(C)c(Oc2ccccc2)c1CCNC(=O)CCl	-1	4	28*	-2	-1	39
Nc1ccc(Oc2ccc3c(c2)OCO3)cc1	0	4	0	0	-2	61*
CCOC(=O)c1oc2ccccc2c1NC(=O)CN1CCOCC1	-2	0	1	4	-4	24
CCCC(=O)Nc1ccc(NC(=O)c2cccc(OC)c2)nc1	-6	-2	3	-2	0	14
CCSc1nnc(-c2cnn(-c3ccccc3)c2-n2cccc2)n1C	-4	2	-2	44*	2	15
Nc1nc(CN2CCC(Cc3ccccc3)CC2)nc(Nc2ccccc2)n1	1	7	1	-8	54*	4
CCOC(=O)c1c(NC(=O)C(F)(OC)C(F)(F)F)sc2c1CCN(C)C2 (centres undefined)	12	15	3	-2	10	-26
COC(=O)c1sc(N2C(=O)C(O)=C(C(=O)c3ccc(C)o3)C2c2ccco2)nc1C (centres undefined)	8	15	7	-20	-1	4
COc1ccc(NC(=O)CN2CCN(CC(=O)Nc3ccc(F)cc3F)CC2)cc1	nt	4	nt	5	2	23
COc1ccc(S(=O)(=O)N2CCCC2CNC(=O)C(=O)Nc2ccc(F)cc2)cc1 (centres undefined)	0	1	-2	4	2	nt
CC1CCCCC1NC(=O)Cn1cccc1C(=O)c1ccccc1 (centres undefined)	-2	0	4	14	-1	70*
COC(=O)c1cccc(NC(=S)NCc2ccc(F)cc2)c1	0	2	-4	46*	2	23
N#C/C(=C/C1=C(N2CCOCC2)C(=C/c2ccccc2)/CC1)C(=O)Nc1ccccc1F	nt	nt	nt	-152	84	nt
COc1ccc(/C=N/NC(=O)c2nn(-c3ccc(Cl)cc3)c(=O)c3c(N)scc23)cc1	-1	-2	9	30*	-2	100*
COc1ccc(C(c2c(N)[nH]c(=S)[nH]c2=O)c2c(N)[nH]c(=S)[nH]c2=O)cc1	1	4	3	-11	-2	-6
Cc1cc(=S)[nH]c2ccccc12	1	3	4	-2	1	100*
CCOc1ccc(OCC)c(S(=O)(=O)n2ccnc2C)c1	-5	4	2	7	48*	-3
COc1ccccc1C1=CN(Cc2ccccc2)CCC1=O	nt	-4	nt	-14	2	nt
O=C1c2ccccc2C(=O)N1Cc1cnc(N2CCN(c3ccccc3)CC2)s1	0	-1	1	0	-9	43
CCOC(=O)c1cnc(-n2cc(C)cn2)nc1NCc1ccc2c(c1)OCO2	1	3	0	-10	48*	52
CC#CCN1C(=O)N[C@@H](c2ccccc2)C(C(=O)OC)=C1C	1	1	-2	12	-1	nt
CCN(CC(=O)NCC(=O)Nc1ccc(Br)cc1C)Cc1ccccc1	-2	7	1	4	-3	nt
SMILES	TPT1 inhibitor	Rpn11 inh	CTSL1 counter	CendR NRP1 mod	HNF4A DNA FP	PHOSPHO1 block
COC(=O)c1c(NC(=O)CC2Nc3cc(C)c(C)cc3NC2=O)sc(C)c1C (centres undefined)	12	50*	-1	-49	17	-6
CCOC(=O)c1c(N)sc2c1CCSC2	6	13	-2	-42	8	65*
COc1ccc(CNc2nn3c(-c4cccc(C(=O)N(C)C)c4)cnc3s2)cc1	nt	-3	nt	30*	2	nt
COc1nc(N)nc(NC(=O)c2cccs2)c1N=O	-5	0	50*	17	3	nt
CCCOc1ccc(F)cc1-c1cc(C(=O)Nc2ccc(C(C)C)cc2)[nH]n1	nt	-9	nt	-6	1	nt
COc1cccc(OCCCn2ccnc2)c1	1	-3	-3	3	-1	49
Cc1ccc2[nH]c(=S)cc(C)c2c1	3	1	-1	3	-1	89*
N#Cc1c(SCc2ccc(Cl)cc2)sc(C(=O)c2ccccc2)c1N	-2	24	-2	-1	4	89*
COc1ccc(-n2c(-c3ccco3)n[nH]c2=S)cc1	-1	1	-3	-7	3	99*
CC(C)Cn1c(N)c(C(=O)COC(=O)c2cc(C3CC3)nc3ccccc23)c(=O)n(C)c1=O	-5	nt	0	nt	nt	4
COc1ccccc1OCCOCCN1CCCC1	1	9	-1	5	-2	nt
COc1ccc(C2CCCN2C(=S)Nc2ccc(C)cc2Cl)cc1OC (centres undefined)	-3	4	-3	2	-1	-23
NC(=O)c1c(N)sc2c1CCC2	nt	-10	nt	21	-6	37
O=C(Cc1cccc2ccccc12)Nc1ccccc1Br	2	3	-2	0	-2	20
COc1ccc(N2CCN(C(=O)Cn3cnc4c(cnn4-c4ccc(C)cc4)c3=O)CC2)cc1	-2	0	2	-5	-4	28
Cc1cc(C)c2c(c1)CC(C)(C)CC2=O	nt	2	nt	-6	57*	nt
O=C(Nc1cccc(Cl)c1)Nc1nnc(-c2ccncc2)s1	3	11	4	-64	-42	-17
N#Cc1cccc(NC(=O)Cn2cnc(S(=O)(=O)N3CCOCC3)c2)c1	-2	-6	-1	11	0	15
CC1=C(C(=O)OC(C)C)C(c2cncc(-c3ccc(F)cc3)c2)C(C#N)=C(N)O1 (centres undefined)	-1	3	19*	-8	-1	8
Cc1ccc(NC(=O)CN2C(=O)S/C(=C\c3cccn3-c3cccc(C(=O)O)c3)C2=O)c(C)c1	5	8	-3	-11	-22	102*
